Compound activity deposited in PubChem by National Center for Advancing Translational Sciences (NCATS).
MCF10A rereplic – A quantitative high throughput screen for small molecules that induce DNA re-replication in MCF 10a normal breast cells; MCF 10A DNA re-replication, Hoechst nuclear intensity, 48 h; Potency, µM (doses to about 46.1 µM), most hits filed as activators; actives 2.9% (n = 350,000); AID 624296, 2012; also: nearly all actives have a fitted effect of over 50% in size
KB-V1 cytotox – qHTS assay for MDR1-selective chemotherapeutics: Primary screen using the drug-selected MDR subline cells KB-V1; KB-V1 MDR cells viability, CellTiter-Glo, 72 h; Potency, µM (top dose mostly 46.1 µM), hits mostly cytotoxic; actives 3.4% (n = 400,000); AID 1347076, 2019; also: nearly all actives have a fitted effect of over 60% in size
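KB-V1, DMEM (no phenol red) + 10% FBS; cpd pin-transferred, titration series; 72 h, 37 degrees C; CellTiter-Glo, luminescence. Data normalized, curve-fit.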
HT1080NT lethal – qHTS for induction of synthetic lethality in tumor cells producing 2HG: qHTS for the HT-1080-NT fibrosarcoma cell line. HT-1080-NT fibrosarcoma viability, CellTiter-Glo ATP luminescence, 48 h. Potency, µM (titrated, usually from 46.1 µM), actives largely listed as cytotoxic. actives 1.6% (n = 360,000). AID 686970, 2013;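 also: NT is the 2HG producing partner of a matched IDH1 knockdown line; nearly all actives have a fitted effect of over 55% in size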
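Luminescent CellTiter-Glo readout after 48 hours of compound exposure at 37 degrees C defined viability of HT-1080-NT cells. Activity was normalized to DMSO wells and cell-free media wells; concentration-response curves were fitted and assigned curve classes.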
HT1080 IDH1KD tx – qHTS for induction of synthetic lethality in tumor cells producing 2HG: qHTS for the HT-1080-IDH1KD cell line. HT-1080 IDH1 knockdown viability, ATP luminescence, 48 h. Potency, µM (highest dose often 46.1 µM), usual class: cytotoxic. actives 2% (n = 360,000). AID 686971, 2013
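HT-1080-IDH1KD cells (IDH1 knocked down), 750/well in RPMI with 5% FBS, treated with compound 48 h at 37 degrees C. Viability by CellTiter-Glo luminescence, normalised to DMSO and no-cell wells; concentration-response curves classed.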
SW480 rereplic – A quantitative high throughput screen for small molecules that induce DNA re-replication in SW480 colon adenocarcinoma cells; SW480 DNA re-replication, Hoechst DNA content imaging, 48 h; Potency, µM (doses to about 46.1 µM), most hits filed as activators; actives 1.8% (n = 340,000); AID 624297, 2012; also: nearly all actives have a fitted effect of over 55% in size
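Hoechst fluorescence of nuclei (405 nm excitation, 500-530 nm emission) measured by plate-scanning imager after 48 hr compound exposure at 37 C; re-replication scored as increased number of nuclei with elevated intensity.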
KB-3-1 cytotox – qHTS assay for MDR1-selective chemotherapeutics: Primary screen using the parental adenocarcinoma cell KB-3-1. KB-3-1 viability, CellTiter-Glo ATP luminescence, 72 h. Potency, µM (doses to about 46.1 µM), hits mostly cytotoxic. actives 1.4% (n = 400,000); also: nearly all actives have a fitted effect of over 60% in size
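Cytotoxicity measured as CellTiter-Glo luminescence after 72 h at 37 C. Compound titrations were pinned onto drug-naive KB-3-1 parental adenocarcinoma cells grown in DMEM with 10% FBS, and normalized data fitted to concentration-response curves.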
A number is an active result; - = inactive; ? = inconclusive; . = no result shown; ! = not confirmed by another sample; [ ] = remark or other dose. Rows were chosen to be rich in hits. Some 7.9% of all compounds tested hit in one or more screens of this group. Calls follow the shape of the dose curve; as a rule, active = well fitted curve in the direction sought with a large enough effect; inconclusive = small, poorly fitted or top-dose-only effect, or another doubt; inactive = no such curve, though single readings can be large; an effect the other way counts as inactive or inconclusive.

SMILES	MCF10A rereplic	KB-V1 cytotox	HT1080NT lethal	HT1080 IDH1KD tx	SW480 rereplic	KB-3-1 cytotox
CCOc1cc(-c2c(C)c(CC)nc(N)c2C#N)ccc1O	?	18µM	-	?	-	?
Cc1cc(C(=O)N/N=C/c2ccc(-c3cccc(Cl)c3)o2)n[nH]1	-	-	-	-	-	-
CSc1nc2ccc(S(=O)(=O)NC3CCCCC3)cc2s1	-	16µM	-	-	-	?
COc1ccccc1C(=O)Nc1ccnn1C1CCN(Cc2cnn(C)c2C)CC1	-	-	-	-	-	-
CCN(CC)S(=O)(=O)c1cc(C(=O)NC2CCCCC2)ccc1C	-	13µM	-	-	-	-
Cc1ccc(CNC(=O)c2cc3c(=O)n4cccc(C)c4nc3s2)cc1	.	-	.	.	.	-
CC(C)c1ccc2[nH]c(O)c(N=NC(=S)NCCc3ccccc3)c2c1	?	-	?	?	-	?
Cc1cccc(NC(=O)Cn2nnc3sc4c(c3c2=O)CC(C)(C)OC4)c1	-	-	-	-	-	-
NS(=O)(=O)c1cccc(NC(=O)COC(=O)CCN2C(=O)c3ccccc3C2=O)c1	-	-	-	-	-	-
CC(=O)c1ccc(OCc2cc(C(=O)N3CCC(c4ccncc4)CC3)no2)cc1	?	-	18.4µM	23.1µM	-	-
COc1cc(-c2cnc3c(NC=O)cc(-c4ccccc4Cl)cn23)cc(OC)c1OC	.	3.26µM	?	?	.	1.03µM
CCN(C(=O)CSc1nc(C)nc2sc(C)c(C)c12)C1CCS(=O)(=O)C1 (configuration not stated)	-	-	-	-	-	-
COc1ccc(-c2ccc3oc(-c4ccsc4)cc(=O)c3c2)cn1	-	-	-	-	2.91µM	-
COc1ccc(Cl)c2sc(NC(=O)C3=COCCO3)nc12	-	-	?	?	5.2µM	-
COc1ccccc1NC(=O)Cn1nnc(C(=O)NCc2cccs2)c1N	1.2µM	5.8µM	2.3µM	2.1µM	?	2.1µM!
O=C(CS(=O)(=O)c1nc(-c2ccc(Cl)cc2)cn1-c1ccccc1)Nc1cccc(Cl)c1	.	16.4µM	.	.	.	16.4µM
CC(=O)c1cc(-c2ccccc2)n(CC(=O)Nc2ccc(C)c(C)c2)c1C	23.1µM	-	?	-	-	-
COc1cc(C(C(=O)NC2CCCCC2)N(C(=O)Cc2c[nH]c3ccccc23)c2ccc(C)cc2)cc(OC)c1OC (configuration not stated)	-	23µM	-	-	-	?
CCOC(=O)c1[nH]c2ccccc2c1NC(=O)c1ccc(S(=O)(=O)N2CCCCC2)cc1	23µM	-	-	-	-	-
Cc1oc(-c2ccc(Cl)cc2)nc1CN1CCC(C(=O)NCC2CCCO2)CC1 (configuration not stated)	-	?	-	-	-	-
CCSc1nnc(C)c2ccccc12	-	?	-	-	-	-
Cc1ccc(OCCCCN2CCCCC2)cc1	-	-	-	-	-	-
CCOc1ccc(CCNC(=O)c2ccc(-c3nc(CSc4ccccc4)c(C)o3)cc2)cc1	.	-	.	.	.	-
CCCCCCCN(C(=O)CCl)c1cccc(C)c1	?	-	-	?	2.06µM	-
C[C@@H]1CC2[C@@H]3CC[C@H]4CC(=O)CC[C@]4(C)C3=CC[C@]2(C)[C@@]1(O)C(=O)CO (some centres not stated)	-	-	-	-	-	-
SMILES	MCF10A rereplic	KB-V1 cytotox	HT1080NT lethal	HT1080 IDH1KD tx	SW480 rereplic	KB-3-1 cytotox
COc1ccc2[nH]c(C)c(CCNC(=S)Nc3cc(C)ccc3C)c2c1	?	-	-	-	16.4µM	-
O=C(NCc1ccccc1)c1cccc(S(=O)(=O)NCc2ccccc2)c1	-	16.4µM	-	-	-	-
CCCCn1c(SCC(=O)NCc2ccco2)nc2c(sc3ccccc32)c1=O	-	?	?	-	-	-
Cc1[nH]c2ccccc2c1/C=N/Nc1nc2ccccc2[nH]1	?	?	18.4µM	18.4µM	-	-
CC(=O)/C=C/c1ccccc1Oc1c(F)c(F)nc(F)c1F	23.1µM	-	?	?	18.4µM	?
O=c1[nH]c2cc([N+](=O)[O-])cc(Cl)c2c2ccccc12	.	12µM	-	-	.	-
Cc1cc(Cl)ccc1NC(=O)CN1C(=O)C(=O)N(C2CCCC2)C1=O	-	-	-	-	-	-
O=CC(O)C1OC(=O)C(O)C1O (configuration not stated)	-	-	.	.	-	-
CNC(=S)N/N=C/c1ccc(-c2ccc(C(=O)O)cc2)o1	?	6.51µM	?	8.2µM	?	-
COc1ccc(CC(=O)Nc2ccc(-c3nnc(-c4ccccc4)o3)cc2)cc1OC	-	?	-	-	-	-
OC[C@@H]1CN(Cc2ccccc2)C[C@H](n2cnc3c(NC4CC4)ncnc32)O1	.	-	-	-	.	-
Cc1cccc(-c2nc(C)c(CCNC(=O)c3cccs3)s2)c1	.	?	.	.	.	-
COc1ccccc1C(=O)NCCC(=O)Nc1ncccc1O	-	-	-	-	-	-
CCc1c(C)nc2cc(-c3ccc(OC)c(OC)c3)nn2c1NCC1CC1	21µM	5.2µM	-	-	-	?
CN(Cc1ccc2c(c1)OCCO2)C(=O)CN1C(=O)NC2(CCCCC2)C1=O	-	-	-	-	-	-
O=S(=O)(c1ccc(Cl)cc1)c1nc(-c2cccc(Br)c2)oc1NCc1ccccc1	.	16µM	.	.	.	?
COc1cc(-c2cc(NC(C)=O)c3ncc(-c4cc(OC)c(OC)c(OC)c4)n3c2)cc(OC)c1OC	.	?	23µM	13µM	.	?
CCOc1ccc(C(=O)NCc2ccccc2)cc1Br	-	18.4µM	-	-	-	-
O=[N+]([O-])c1ccc(C=C2c3ccccc3-c3ccccc32)cc1	.	?	.	.	.	-
COc1ccc(C(=O)N=C2SC3CS(=O)(=O)CC3N2c2ccc(N(C)C)cc2)cc1OC (configuration not stated)	?	-	-	-	?	-
Cc1ccc(NC(=O)Cn2cnc3c2c(=O)n(C)c(=O)n3C)cc1C	.	-	.	.	.	-
